{"source": "the supplement of paper PMC8975748", "note": "Counter-ions that a name gives are not always drawn.", "data": [{"system": "Saccharomyces cerevisiae BY4741 SeMeCo community", "assay": "z-score of subpopulation abundance vs DMSO median, subpopulation auxotrophic for HU; higher = larger share of this subpopulation than in DMSO controls", "conditions": "10 µM; 24 h; SM minimal medium; subpopulation (auxotrophy): HU", "method": "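Fluorescent four-plasmid SeMeCo (self-establishing metabolically cooperating S. cerevisiae BY4741 community; plasmids pH-mRuby2, pL-mWasabi, pU-eCFP, pM-TagRFP657) was grown 24 h in minimal SM medium with each Selleck FDA-approved drug at 10 µM in 384-well plates. Cells were fixed and imaged by high-content confocal microscopy. For each auxotrophic subpopulation (and the prototroph), a z-score gives the deviation from the DMSO vehicle-control population median.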", "values": [{"molecule": "OCCN1CCN(CCCN2c3ccccc3Sc3ccc(C(F)(F)F)cc32)CC1", "note": "[Fluphenazine dihydrochloride]", "z-score of subpopulation abundance": 0.37}, {"molecule": "CC(=O)OCC(CCn1cnc2cnc(N)nc21)COC(C)=O", "note": "[Famciclovir]", "z-score of subpopulation abundance": -0.39}, {"molecule": "CCN(CC)CCNC(=O)c1cc(Cl)c(N)cc1OC", "note": "[Metoclopramide]", "z-score of subpopulation abundance": 1.02}, {"molecule": "CC1(C)[C@H](C(=O)O)N2C(=O)C[C@H]2S1(=O)=O", "note": "[Sulbactam]", "z-score of subpopulation abundance": -0.07}, {"molecule": "CCCCC(=O)O[C@H]1CC[C@H]2[C@@H]3CCc4cc(O)ccc4[C@H]3CC[C@]12C", "note": "[Estradiol valerate]", "z-score of subpopulation abundance": -0.05}, {"molecule": "CN(C)CCC=C1c2ccccc2C=Cc2ccccc21", "note": "[Cyclobenzaprine HCl]", "z-score of subpopulation abundance": 0.59}, {"molecule": "C[n+]1ccccc1C=NO", "note": "[Pralidoxime Iodide]", "z-score of subpopulation abundance": -0.21}, {"molecule": "CN1C(C(=O)Nc2ccccn2)=C(O)c2ccccc2S1(=O)=O", "note": "[Piroxicam]", "z-score of subpopulation abundance": -0.6}, {"molecule": "NC12CC3CC(CC(C3)C1)C2", "note": "[Amantadine]", "z-score of subpopulation abundance": -0.15}, {"molecule": "CC1(C)S[C@@H]2[C@H](NC(=O)Cc3ccccc3)C(=O)N2[C@H]1C(=O)O", "note": "[Penicillin G Sodium]", "z-score of subpopulation abundance": -0.78}, {"molecule": "Nc1nc2c(ncn2COCCO)c(=O)[nH]1", "note": "[Aciclovir]", "z-score of subpopulation abundance": -0.91}, {"molecule": "CCn1cc(C(=O)O)c(=O)c2cc(F)c(N3CCN(C)CC3)cc21", "note": "[Pefloxacin Mesylate Dihydrate]", "z-score of subpopulation abundance": 0.28}, {"molecule": "CN1[C@@H]2CC[C@H]1C[C@@H](OC(c1ccccc1)c1ccccc1)C2", "note": "[Benztropine mesylate]", "z-score of subpopulation abundance": -0.54}, {"molecule": "O=C(O)CCc1nc(-c2ccccc2)c(-c2ccccc2)o1", "note": "[Oxaprozin]", "z-score of subpopulation abundance": -1.46}, {"molecule": "CC(=O)[C@@]1(O)CC[C@H]2[C@@H]3C[C@H](C)C4=CC(=O)CC[C@]4(C)[C@H]3CC[C@@]21C", "note": "[Medroxyprogesterone]", "z-score of subpopulation abundance": 0.01}, {"molecule": "CCCCCc1ccc(C)cc1O", "note": "[Amylmetacresol]", "z-score of subpopulation abundance": -0.1}, {"molecule": "C[C@@H](c1ncncc1F)[C@](O)(Cn1cncn1)c1ccc(F)cc1F", "note": "[Voriconazole]", "z-score of subpopulation abundance": 9.96}, {"molecule": "CN(C)CCn1nnnc1SCC1=C(C(=O)O)N2C(=O)[C@@H](NC(=O)Cc3csc(N)n3)[C@H]2SC1", "note": "[Cefotiam hydrochloride]", "z-score of subpopulation abundance": 0.76}, {"molecule": "CCCN[C@H]1CCc2nc(N)sc2C1", "note": "[Pramipexole]", "z-score of subpopulation abundance": 1.27}, {"molecule": "Cc1c(-c2ccc(O)cc2)n(Cc2ccc(OCCN3CCCCCC3)cc2)c2ccc(O)cc12", "note": "[Bazedoxifene HCl]", "z-score of subpopulation abundance": -0.01}, {"molecule": "CN(C)c1ccc(O)c2c1C[C@H]1C[C@H]3[C@H](N(C)C)C(=O)C(C(N)=O)=C(O)[C@@]3(O)C(=O)C1=C2O", "note": "[Minocycline HCl]", "z-score of subpopulation abundance": -0.3}, {"molecule": "COc1ccccc1OCC(O)CN1CCN(CC(=O)Nc2c(C)cccc2C)CC1", "note": "(stereo not given) [Ranolazine 2HCl]", "z-score of subpopulation abundance": -0.09}, {"molecule": "C[C@]12CCC3=C4CCC(=O)C=C4CC[C@H]3[C@@H]1CC[C@@]2(O)CC#N", "note": "[Dienogest]", "z-score of subpopulation abundance": -0.02}, {"molecule": "O=C(Cn1ccnc1[N+](=O)[O-])NCc1ccccc1", "note": "[Benznidazole]", "z-score of subpopulation abundance": -0.83}, {"molecule": "CC(=O)[O-].[K+]", "note": "[Potassium acetate]", "z-score of subpopulation abundance": 0.19}, {"molecule": "C[C@H]1COc2c(N3CCN(C)CC3)c(F)cc3c(=O)c(C(=O)O)cn1c23", "note": "[Levofloxacin hydrate]", "z-score of subpopulation abundance": 0.77}, {"molecule": "OB1OCc2cc(F)ccc21", "note": "[Tavaborole (AN-2690)]", "z-score of subpopulation abundance": 5.21}, {"molecule": "O=C1CN(/N=C/c2ccc([N+](=O)[O-])o2)C(=O)N1", "note": "[Nitrofurantoin]", "z-score of subpopulation abundance": -0.72}, {"molecule": "C#CCN[C@@H]1CCc2ccccc21", "note": "[Rasagiline Mesylate]", "z-score of subpopulation abundance": -0.74}, {"molecule": "O=c1[nH]cnc2c1ncn2[C@@H]1O[C@H](CO)[C@@H](O)[C@H]1O", "note": "[Isoprinosine]", "z-score of subpopulation abundance": -0.35}, {"molecule": "Oc1c(I)cc(I)c2cccnc12", "note": "[Diiodohydroxyquinoline]", "z-score of subpopulation abundance": 2.97}, {"molecule": "CC1(C)S[C@@H]2[C@H](NC(=O)[C@H](N)c3ccccc3)C(=O)N2[C@H]1C(=O)O", "note": "[Ampicillin sodium]", "z-score of subpopulation abundance": 0.1}, {"molecule": "O=c1n(CCCN2CCN(c3cccc(Cl)c3)CC2)nc2ccccn12", "note": "[Trazodone HCl]", "z-score of subpopulation abundance": 0.33}, {"molecule": "Cn1c(=O)c2c(ncn2CC2OCCO2)n(C)c1=O", "note": "[Doxofylline]", "z-score of subpopulation abundance": -0.64}, {"molecule": "O=C1CN(/N=C/c2ccc(-c3ccc([N+](=O)[O-])cc3)o2)C(=O)N1", "note": "[Dantrolene sodium]", "z-score of subpopulation abundance": -3.33}, {"molecule": "CC1CCc2cc(F)cc3c(=O)c(C(=O)O)cn1c23", "note": "(stereo not given) [Flumequine]", "z-score of subpopulation abundance": 0.37}, {"molecule": "CN(C)[C@@H](CCOc1cccc2ccccc12)c1ccccc1", "note": "[Dapoxetine HCl]", "z-score of subpopulation abundance": -0.49}, {"molecule": "CC(C)NC(=N)NC(=N)Nc1ccc(Cl)cc1", "note": "[Proguanil]", "z-score of subpopulation abundance": -0.55}, {"molecule": "Cc1ccc(Sc2ccccc2N2CCNCC2)c(C)c1", "note": "[Vortioxetine]", "z-score of subpopulation abundance": 0.9}, {"molecule": "CO/N=C(\\C(=O)N[C@@H]1C(=O)N2C(C(=O)O)=CCS[C@H]12)c1csc(N)n1", "note": "[Ceftizoxime]", "z-score of subpopulation abundance": -0.76}]}]}
